The panel holds about 83,000 compounds, 20% with a hit somewhere; the sample as a whole holds those more often.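 A percent growth of 40 corresponds to 60% growth inhibition; 0 means no net growth; -100 means all cells died. Active threshold: below 10.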 Unmarked numbers belong to inactive results. Activity calls are given as the source filed them.

Experiment in all cases: NCI-60 one-dose screen, 48 h (100 = growth as untreated, 0 = no growth, -100 = all killed)
What all share (settings): 10 µM unless noted

The test system of experiment [1] is HCT-15 colon.
Experiment [2] deals with HT29 colon.
Experiment [3] concerns SNB-75 CNS.
Experiment [4] deals with SNB-19 CNS.
Experiment [5] concerns U251 CNS.
Experiment [6] deals with PC-3 prostate.
Experiment [7] concerns SK-MEL-5 melanoma.
Experiment [8] deals with UACC-62 melanoma.
Experiment [9] has as its system LOX IMVI melanoma.
In experiment [10] the test system is SK-MEL-28 melanoma.

For the molecule `NS(=O)(=O)c1ccc(-n2cc(CN3CCNCC3)nn2)cc1`, the growth was 104% in [1]; 109% in experiment [2]; 92.1% in [3]; 102% in experiment [4]; 105% in [5]; 102% in experiment [6]. In addition, the growth in [7] was 100%; in experiment [8] it was 99%; in experiment [9] it was 107%; in [10] it was 111%.
With `C#C[C@]1(O)CC[C@H]2[C@@H]3CC=C4c5sc(-c6cccc(O)c6)nc5CC[C@]4(C)[C@H]3CC[C@@]21C`, the growth in [1] was -25.2% (active); in experiment [2], -13.7% (active); in experiment [3] it was -52.7% (active); in experiment [4], -19.8% (active); in [5], -47.6% (active); in [6], -54.7% (active). Further, the growth in experiment [7] was -77.1% (active); in experiment [8] it was -61.3% (active); in experiment [9], -62.4% (active); in experiment [10], -68.8% (active).
Take `Brc1ccccc1/C=N/Nc1nc(N/N=C/c2ccccc2Br)nc(N2CCOCC2)n1`: the growth in experiment [1] was 81.1%; in experiment [2], 74%; in experiment [3], 132%; in [4] it was 101%; in experiment [5] it was 96.5%; in [6], 84%. Further, the growth in [7] is 69.6%; in experiment [8], 102%; in experiment [9] it was 103%; in experiment [10], 99.3%.
For the molecule `N/C(=N\C(N)=N\c1nc2ccccc2s1)c1ccncc1Cl`, the growth is 33% in experiment [1]; 18.8% in [2]; 7.82% (active) in experiment [3]; 38.2% in experiment [4]; 31.8% in experiment [5]; 29.5% in experiment [6]. Also, the growth in [7] is 39.2%; in [8] it was 28%; in experiment [9], 41.3%; in experiment [10] it was 58.3%.
`O=S(=O)(Oc1ccc(-c2nnc(Nc3ccccc3)s2)cc1)C(F)(F)C(F)(F)C(F)(F)C(F)(F)C(F)(F)C(F)(F)F`: the growth in [1] is 98.7%; in experiment [2] it was 109%; in experiment [3], 99.9%; in experiment [4], 101%; in experiment [5] it was 107%; in [6], 110%. The growth is 108% in experiment [7], 90.8% in experiment [8], 99.8% in [9] and 105% in experiment [10].
For `Cn1cc(-c2nc(N)nnc2-c2c[nH]c3ccccc23)c2cc(Br)ccc21`, the growth in [1] was 24.5%; in experiment [2], 5.93% (active); in experiment [3], 7.38% (active); in experiment [4], 27%; in [5] it was 23.1%; in [6] it was 6.53% (active). For the same molecule, the growth in experiment [7] is 22.7%; in experiment [8] it was 21%; in experiment [9], 24%; in experiment [10] it was 55.2%.
As for `COc1c(N2CC3CCCNC3C2)c(F)cc2c(=O)c(C(=O)N/N=C/c3c[nH]c4ccccc34)cn(C3CC3)c12` (stereo not given), the growth in experiment [1] is 57.4%; in experiment [2], 50.5%; in [3] it was 99.5%; in experiment [4], 103%; in experiment [5] it was 99.2%; in experiment [6], 76.9%. Besides, the growth in experiment [7] was 95.3%; in [8], 103%; in experiment [9], 90.2%; in experiment [10] it was 104%.
`NC(N)=Nc1ccc(Oc2cccc(NC(N)=Nc3ccc(Br)cc3)c2)cn1`: the growth in [1] was 85.4%; in experiment [2] it was 59.7%; in experiment [3], 68.6%; in experiment [4] it was 18.8%; in experiment [5] it was 43.1%; in experiment [6], 38.2%. Also, the growth in experiment [7] was 35.6%; in experiment [8], 63.2%; in [9], 0.0918% (active); in experiment [10] it was 82.9%.
With `N#Cc1cccc(CN2CCc3ncn(Cc4ccc(Cl)cc4)c(=O)c3C2)c1`, the growth was 13.5% in [1]; 28.3% in [2]; 33.2% in experiment [3]; 19.7% in [4]; 23.1% in [5]; 18.5% in experiment [6]. Besides, the growth in [7] is 3.19% (active); in experiment [8] it was 20.6%; in experiment [9], 35.3%; in experiment [10], 36.9%.
Regarding `C=C1CC[C@@H]2[C@]3(C)COC(c4ccccc4)O[C@@H]3CC[C@@]2(C)[C@@H]1C/C=C1/C(=O)OC[C@H]1O` (stereo not given in full), the growth in experiment [1] was 65.5%; in experiment [2], 54.8%; in experiment [3], 100%; in [4] it was 97%; in [5], 64.2%; in experiment [6] it was 82.4%. Further, the growth in experiment [7] is 94.7%; in experiment [8], 85.7%; in experiment [9], 33.8%; in [10], 107%.
Regarding `CC1(C)CC[C@]2(C(=O)O)CC[C@]3(C)C(=CC[C@@H]4[C@@]5(C)CC/C(=N\OCCC#N)C(C)(C)[C@@H]5CC[C@]43C)[C@@H]2C1`, the growth in experiment [1] is 106%; in experiment [2], 109%; in experiment [3] it was 53.4%; in experiment [4], 104%; in experiment [5], 107%; in [6], 99.2%. For the same molecule, the growth in experiment [7] was 98.4%; in [8] it was 92.6%; in [9], 91.8%; in experiment [10] it was 106%.
Take `O=[N+]([O-])c1cc(/C=N/Nc2nc(N/N=C/c3ccc(Cl)c([N+](=O)[O-])c3)nc(N3CCCCC3)n2)ccc1Cl`: the growth in experiment [1] was 49.7%; in [2] it was 7.43% (active); in experiment [3] it was 136%; in experiment [4], 72.6%; in experiment [5], 18.5%; in [6], 53.4%. Moreover, the growth in experiment [7] is 77.8%; in [8] it was 43.1%; in [9], 66%; in [10] it was 62.2%.
Take `CC1=CC(=O)C2=C(C)CC(OC(=O)CCc3ccccc3)[C@@H]3[C@H](OC(=O)[C@@H]3C)[C@@H]12` (stereo not given in full): the growth in experiment [1] is 81.7%; in [2] it was 78.1%; in experiment [3] it was 95.8%; in experiment [4], 93.6%; in experiment [5], 102%; in experiment [6], 76.7%. For the same molecule, the growth in experiment [7] is 82%; in experiment [8], 72.7%; in experiment [9], 95.9%; in experiment [10], 100%.
